Hits are enriched below; roughly 3.5% of the tested compounds scored in any of these assays.
MBD2 inh – blocks human MBD2 binding to methylated DNA | AID 686964 | TR-FRET, MBD2 binding to methylated oligonucleotide | inhibition, % at 4.4 µM | actives 0.31% (n = 370,000); in the data active means inhibition above about 13%
PG9 Ab binder – PG9 antibody binding by small molecule. TR-FRET gp120-PG9 antibody binding. inhibition, % at 6.7 µM. actives 0.43% (n = 360,000); in the data active means inhibition above about 8.5%
DNMT1 inh – DNMT1 (human) enzyme inhibition. P26358. DNMT1 molecular beacon, Hinp1I cleavage, fluorescence. actives 0.83% (n = 360,000). inhibition (reported as % activation of signal), % at 10 µM; in the data active means inhibition above about 50%
rCAG RNA binder – r(CAG) repeat RNA binding; TO-PRO-1 dye displacement fluorescence; inhibition, % at 3 µM; actives 1.3% (n = 370,000); AID 651821;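 active means inhibition above the plate cutoff, the mean of all test compounds on that plate plus 3 SD, cut at about 35% in these data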;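 further: higher means more dye released from RNA so lower well fluorescence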
LEDGF integ inh – blocks HIV-1 LEDGF/p75-dependent DNA integration. TR-FRET IN-LEDGF/p75 DNA integration, Eu/Cy5. inhibition, % at 3.7 µM. actives 0.64% (n = 370,000);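 active means inhibition above the screen-wide mean plus 3 SD, cut at about 13% in these data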;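 further: signal is the Cy5 over europium emission ratio at 671 and 618 nm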
UHRF1 MBD2 ctr – UHRF1 methyl-DNA binding inhibition; UHRF1 binding to methylated oligo, TR-FRET; inhibition, % at 4.4 µM; actives 0.75% (n = 370,000); AID 687016; in the data active means inhibition above about 21%;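 further: UHRF1 SRA domain binding a hemimethylated CpG hairpin DNA probe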
Target sequence (Q96T88 whole entry, looked up, the tested form may be a part): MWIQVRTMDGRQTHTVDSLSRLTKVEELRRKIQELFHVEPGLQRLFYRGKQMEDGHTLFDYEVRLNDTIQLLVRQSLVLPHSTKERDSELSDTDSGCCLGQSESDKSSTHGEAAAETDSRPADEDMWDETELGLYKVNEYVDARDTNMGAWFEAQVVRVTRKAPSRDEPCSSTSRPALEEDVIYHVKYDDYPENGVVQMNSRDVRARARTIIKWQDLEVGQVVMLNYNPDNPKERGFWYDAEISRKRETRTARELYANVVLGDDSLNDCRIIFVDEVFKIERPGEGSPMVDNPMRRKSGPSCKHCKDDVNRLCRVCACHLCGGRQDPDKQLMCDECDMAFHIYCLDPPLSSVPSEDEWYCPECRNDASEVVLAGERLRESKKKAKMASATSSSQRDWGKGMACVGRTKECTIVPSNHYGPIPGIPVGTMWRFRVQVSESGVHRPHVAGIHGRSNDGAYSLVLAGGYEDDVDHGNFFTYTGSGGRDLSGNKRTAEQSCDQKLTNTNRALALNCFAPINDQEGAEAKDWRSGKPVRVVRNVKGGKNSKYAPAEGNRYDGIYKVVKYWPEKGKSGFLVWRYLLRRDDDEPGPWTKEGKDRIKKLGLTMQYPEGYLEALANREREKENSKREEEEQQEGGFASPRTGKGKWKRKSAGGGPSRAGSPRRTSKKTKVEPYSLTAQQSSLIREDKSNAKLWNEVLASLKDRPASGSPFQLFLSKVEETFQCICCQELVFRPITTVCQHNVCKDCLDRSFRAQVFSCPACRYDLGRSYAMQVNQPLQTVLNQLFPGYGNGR
rCAG bind conf – r(CAG) RNA repeat binding, confirmation | shares compounds with rCAG RNA binder | TO-PRO-1 dye displacement fluorescence | inhibition, % at 3 µM | actives 70% (n = 4,300) | AID 652065;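 active means inhibition above a per-plate cutoff, the mean inhibition of sample wells plus 3 SD, cut at about 35% in these data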;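 further: loss of TO-PRO-1 fluorescence as compound displaces dye from 1x1 AA loop RNA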
dCAG dye counter – counter-screen for rCAG RNA binders: DNA CAG dye complex inhibitors | shares compounds with rCAG RNA binder | d(CAG) DNA oligo TO-PRO-1 dye displacement, fluorescence | actives 94% (n = 4,300) | inhibition, % at 3 µM;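 active means inhibition above its plate's cutoff, the mean test-well inhibition plus 3 SD, cut at about 4.8% in these data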;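 further: hits displace the dye from DNA and so lower well fluorescence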
DNA CAG DR – counter-screen for rCAG binders: inhibitors of DNA CAG TO-PRO-1 complex. shares compounds with rCAG RNA binder. DNA CAG/GTC duplex TO-PRO-1 dye displacement fluorescence. IC50, µM. actives 20% (n = 250); in the data active means IC50 below about 10 µM
Each line names hits and unclear results; the compound was inactive in the other large screens (follow-up assays come after a bar, where shown).

COC(=O)[C@]12C[C@H](CC(=O)N3CCN(C(=O)c4ccco4)CC3)C(=O)N(Cc3ccccc3)C1=C[C@H](C1CCCC1)O[C@@H]2C	none (no result: DNMT1 inh)
CC1=NN(c2nc(-c3ccc(Cl)cc3)cs2)C(=O)C1	rCAG RNA binder 58 | rCAG bind conf 73 | dCAG dye counter 39
COc1ccc(C(=O)/C=C/Nc2ccc(S(=O)(=O)Nc3onc(C)c3C)cc2)cc1	rCAG RNA binder 47 | rCAG bind conf 49 | dCAG dye counter 18
Cc1ccc(CNc2ccc(N3CCOCC3)cc2)s1	none
O=C(O)c1ccccc1-c1ccccc1C(=O)Nc1ccc2oc(=O)c3ccccc3c2c1	rCAG RNA binder 51 | rCAG bind conf 51 | dCAG dye counter 14
O=C(O)c1ccccc1NC(=O)C(Cc1ccccc1)N1C(=O)c2ccccc2C1=O (stereo unspecified)	rCAG RNA binder 42 | rCAG bind conf 49 | dCAG dye counter 12
Cc1ccc(NCC(=O)N/N=C/c2cccc(Br)c2)cc1	none
COc1cccc(C(=O)N[C@H](C(=O)N2CCC[C@H]2C(=O)NCc2ccccc2)C2CCCCC2)c1	none (no result: DNMT1 inh)
CCCCNC(=O)/C=C/c1cccs1	none
CCc1ccc(C(=O)/C=C/Nc2ccc(S(=O)(=O)Nc3onc(C)c3C)cc2)cc1	rCAG RNA binder 57 | rCAG bind conf 79 | dCAG dye counter 37
COC(=O)[C@]12C[C@H](CC(=O)NCCCN3CCCC3=O)C(=O)N(Cc3cccc4ccccc34)C1=C[C@H](C1CCCC1)O[C@@H]2C	none (no result: PG9 Ab binder, DNMT1 inh)
CCOc1cc(/C=C2\C(=N)N3N=C(S(=O)(=O)CC)SC3=NC2=O)ccc1OC(=O)c1ccco1	rCAG RNA binder 42 | rCAG bind conf 84 | dCAG dye counter 51
O=C(COC(=O)/C=C/c1ccc(F)cc1)Nc1nnc(-c2ccccc2)o1	none
O=C(CSCc1ccc(Cl)cc1)Nc1ccc(Br)cc1C(=O)O	rCAG RNA binder 44 | rCAG bind conf 36 | dCAG dye counter 8.7
CCOc1ccc(C(=O)Oc2cc(C)[nH]c(=O)c2[N+](=O)[O-])cc1	rCAG RNA binder 74 | rCAG bind conf inactive | dCAG dye counter inactive
CC1(C(=O)NS(=O)(=O)c2cccc(Cl)c2)CCN1C(=O)Cc1ccccc1 (stereo unspecified)	none
O=C(O)c1cc([N+](=O)[O-])cc([N+](=O)[O-])c1N1CCN(c2cccc(C(F)(F)F)c2)CC1	rCAG RNA binder 40.6 | rCAG bind conf inactive | dCAG dye counter 5.7
COc1ccccc1-n1c(SCC(=O)Nc2cccc3ccccc23)nc(O)cc1=O	rCAG RNA binder 48.2 | rCAG bind conf inactive | dCAG dye counter 9.0
CSCC(=O)N1CCC(n2nccc2NC(=O)c2ccc3c(c2)OCO3)CC1	none
COc1ccc(OC)c(N(CC(=O)N2CCN(Cc3ccccc3)CC2)S(C)(=O)=O)c1	none
COc1ccccc1NC(=O)c1ccccc1NS(=O)(=O)c1cccs1	rCAG RNA binder 37 | rCAG bind conf inactive | dCAG dye counter 5.3
O=C1C2C3C=CC(C3)C2C(=O)N1/N=C/c1cn(Cc2ccccc2)c2ccccc12 (stereo unspecified)	none
COc1ccc2oc(/C=C/N(C)C)c(C(=O)c3ccc(Cl)cc3)c2c1	rCAG RNA binder 39.5 | rCAG bind conf inactive | dCAG dye counter 9.7
COC(=O)[C@]12C[C@H](CC(=O)N3CCN(C(=O)c4ccco4)CC3)C(=O)N(Cc3ccco3)C1=C[C@H](C(C)C)O[C@@H]2C1CC1	none (no result: PG9 Ab binder, DNMT1 inh)
Cc1cc(C(=O)N/N=C/c2cc([N+](=O)[O-])ccc2O)c2ccccc2n1	none

Bioassay records deposited in PubChem by several laboratories.
